PubChem BioAssay (Tox21)
“And” between values parts separate entries of the source, which are not always exact repeats. Identical values can stand only once. Results filed as inconclusive are left out. A call without a number means that no potency is given here. The source holds several records for some structures; these can differ, active in one and inactive in another. The source made the active and inactive calls. Calls follow the shape of the dose curve; as a rule, active = well fitted curve in the direction sought with a large enough effect in the repeat runs; inconclusive = weak or mixed curves; inactive = no such curve, though single readings can be large; an effect the other way counts as inactive or inconclusive.

Experiments:
[1] = A CellTox Green Cytotoxicity Assay to monitor cytotoxicity in HepG2 cells - 0 hour (AID 1224882); also: nearly all actives have a fitted effect of over 35% in size
Outline: (§1)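 Nonlytic assay: viable cells exclude the dye, so fluorescence scales with cell death. HepG2 at 600 cells/well, compounds added after 5 h, signal read across 40 h.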

[2] = A CellTox Green Cytotoxicity Assay to monitor cytotoxicity in HepG2 cells - 32 hour (AID 1224883); also: nearly all actives have a fitted effect of over 50% in size; also: potency is read from the fitted curve at half-maximal effect
Outline: as §1

[3] = A CellTox Green Cytotoxicity Assay to monitor cytotoxicity in HEK293 cells - 8 hour (AID 1224884); also: nearly all actives have a fitted effect of over 35% in size; also: potency is read from the fitted curve at half-maximal effect
Outline: (§2)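 Seeding of HEK293 cells together with cytotoxicity dye preceded a 5 h incubation at 37 C/5% CO2. Test compounds in DMSO were then added and fluorescence monitored across 40 h.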

[4] = qHTS RealTime-Glo MT Cell Viability Assay in HepG2 cells - 16 hour (AID 1224885); also: nearly all actives have a fitted effect of over 50% in size
Outline: (§3)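 qHTS, HepG2, 600 cells/well, RealTime-Glo (NanoLuc + prosubstrate) added with cells; 5 h preincubation; DMSO compound addition; 37 C; luminescence at 0/8/16/24/32/40 h.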

[5] = qHTS RealTime-Glo MT Cell Viability Assay in HEK293 cells - 24 hour (AID 1224886); also: nearly all actives have a fitted effect of over 50% in size; also: potency is read from the fitted curve at half-maximal effect
Outline: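 Assay medium contained NanoLuc luciferase plus cell-permeant prosubstrate, added with HEK293 cells at 600 cells/well. After 5 h at 37 C/5% CO2 compounds were added; plates stayed at 37 C for 40 h with serial luminescence reads.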

[6] = A CellTox Green Cytotoxicity Assay to monitor cytotoxicity in HEK293 cells - 16 hour (AID 1224888); also: nearly all actives have a fitted effect of over 35% in size
Outline: as §2

[7] = qHTS RealTime-Glo MT Cell Viability Assay in HepG2 cells - 0 hour (AID 1224889); also: nearly all actives have a fitted effect of over 50% in size; also: potency is read from the fitted curve at half-maximal effect
Outline: as §3

[8] = A CellTox Green Cytotoxicity Assay to monitor cytotoxicity in HepG2 cells - 8 hour (AID 1224890); also: nearly all actives have a fitted effect of over 45% in size
Outline: as §1

[9] = qHTS assay to identify small molecule antagonists of the estrogen receptor alpha (ER-alpha) signaling pathway using the BG1 cell line in the presence of 0.1 nM 17-beta-estradiol - cell viability counter screen (AID 1259241); also: nearly all actives have a fitted effect of over 40% in size; also: potency is read from the fitted curve at half-maximal effect
Outline: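 VM7Luc4E2, 4,000 cells/well, phenol red-free medium + 10% charcoal-stripped FBS; 24 hr plating; cpd + 0.1 nM E2 final, 22 hr 37C/5% CO2; CellTiter-Fluor 30 min, fluorescence.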

[10] = qHTS RealTime-Glo MT Cell Viability Assay in HEK293 cells - 8 hour (AID 1224887)
Outline: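 Tox21 screen in HEK293 using RealTime-Glo MT chemistry, with cells and reagent co-dispensed. Luminescence proportional to viable cell number was captured at intervals during 40 h compound exposure at 37 C.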

Compound | Potency [1] | Potency [2] | Potency [3] | Potency [4] | Potency [5] | Potency [6] | Potency [7] | Potency [8] | Potency [9] | Potency [10]
Oc1cccc(O)c1 | inactive | inactive | inactive | inactive | inactive | inactive | inactive | inactive | inactive | 
CC(=O)Oc1ccccc1C(=O)O | inactive | inactive | inactive | inactive | inactive | inactive | inactive | inactive | inactive | inactive
Cc1ccc(O)c(-n2nc3ccccc3n2)c1 | inactive | inactive | inactive |  | inactive | inactive | inactive | inactive | inactive | inactive
C1CNCCN1 | inactive | inactive | inactive | inactive | inactive | inactive | inactive | inactive | inactive | 
CN(C)Cc1cc(CN(C)C)c(O)c(CN(C)C)c1 | inactive | inactive | inactive | inactive |  | inactive | inactive | inactive | inactive | inactive
O=C(O)CCCCC1CCSS1 (configuration not stated) | inactive | inactive | inactive | inactive |  | inactive | inactive | inactive | inactive | inactive
CC(C)(C)NCC(O)c1ccc(O)c(CO)c1 (configuration not stated) | inactive | inactive | inactive | inactive | inactive | inactive | inactive | inactive | inactive | 
O=c1cc[nH]c(=O)[nH]1 | inactive | inactive | inactive | inactive |  | inactive | inactive | inactive | inactive | 
Nc1ccc(N=Nc2ccccc2)c(N)n1 | inactive | 31.1 µM (active) and 17.4 µM (active) | inactive | inactive | 39.1 µM (active) and 24.5 µM (active) | inactive | inactive | inactive | 61.4 µM (active) and 30.6 µM (active) | 
NCCNc1cccc2ccccc12 | inactive | 53.6 µM (active) and inactive | inactive | inactive | 48.9 µM (active) and 47.8 µM (active) and inactive | inactive | inactive | inactive | inactive | inactive
CCCCOCCOCCSC#N | inactive | inactive | inactive | inactive |  | inactive | inactive | inactive | inactive | inactive
CC1=NN(c2ccccc2)C(=O)C1 | inactive | inactive | inactive | inactive | inactive | inactive | inactive | inactive | inactive | inactive
C[C@]12C[C@H](O)[C@H]3[C@@H](CCC4=CC(=O)CC[C@@]43C)[C@@H]1CC[C@@H]2C(=O)CO | inactive | inactive | inactive | inactive | inactive | inactive | 9.79 µM (active) and 3.47 µM (active) and 9.52 µM (active) | inactive | inactive | inactive
CCOC(=O)C(C)(C)Oc1ccc(Cl)cc1 | inactive | inactive | inactive | inactive |  | inactive | inactive | inactive | inactive | 
CCCCNC(=O)NS(=O)(=O)c1ccc(N)cc1 | inactive | inactive | inactive | inactive | inactive | inactive | inactive | inactive | inactive | inactive
CCc1cc(C(N)=S)ccn1 | inactive | inactive | inactive |  | inactive | inactive | inactive | inactive | inactive | inactive
CC(C)=CCC/C(C)=C/CO | inactive | inactive | inactive | inactive |  | inactive | inactive | inactive | inactive | 
C=C(C)C(N)=O | inactive | inactive | inactive | inactive | inactive | inactive | inactive | inactive | inactive | 
Cc1c(N(C)CS(=O)(=O)O)c(=O)n(-c2ccccc2)n1C | inactive | inactive | inactive | inactive | inactive | inactive | inactive | inactive | inactive | inactive
CC(O)COc1ccccc1 (configuration not stated) | inactive | inactive | inactive |  | inactive | inactive | inactive | inactive | inactive | inactive
O=C(OCc1ccccc1)c1ccccc1 | inactive | inactive | inactive | inactive |  | inactive | inactive | inactive | inactive | 

Compound | Potency [1] | Potency [2] | Potency [3] | Potency [4] | Potency [5] | Potency [6] | Potency [7] | Potency [8] | Potency [9] | Potency [10]
CC(=O)/C=C/C1=C(C)CCCC1(C)C | inactive | inactive | inactive |  | inactive | inactive | inactive | inactive | inactive | inactive
Cc1cccc(C)c1O | inactive | inactive | inactive |  | inactive | inactive | inactive | inactive | inactive | inactive
C[C@]12CC[C@@H]3c4ccc(O)cc4C[C@@H](CCCCCCCCCS(=O)CCCC(F)(F)C(F)(F)F)[C@H]3[C@@H]1CC[C@@H]2O (some centres not stated) | inactive | inactive | inactive | inactive | 43.6 µM (active) | inactive | inactive | inactive | inactive | 
O=C(O)Cc1cccc2ccccc12 | inactive | inactive | inactive | inactive |  | inactive | inactive | inactive | inactive | 
COc1cc(O)c(C(=O)c2ccccc2)cc1S(=O)(=O)O | inactive | inactive | inactive | inactive |  | inactive | inactive | inactive | inactive | 
C#C[C@]1(O)CC[C@H]2[C@@H]3CCC4=CC(=O)CC[C@@H]4[C@H]3CC[C@@]21CC | inactive | inactive and 43.6 µM (active) | inactive | inactive | 43.6 µM (active) and inactive | inactive | inactive | inactive | inactive | inactive
CC1(C)O[C@@H]2[C@@H](CO[C@@]3(COS(N)(=O)=O)OC(C)(C)O[C@@H]23)O1 | inactive | inactive | inactive | inactive |  | inactive | inactive | inactive | inactive | inactive
C[C@]12C=CC(=O)C=C1CC[C@@H]1[C@@H]2C(=O)C[C@@]2(C)[C@H]1CC[C@]2(O)C(=O)CO | inactive | inactive | inactive | inactive |  | inactive | 22 µM (active) and 17.4 µM (active) | inactive | inactive | 
CCn1cc(C(=O)O)c(=O)c2ccc(C)nc21 | inactive | inactive | inactive | inactive |  | inactive | inactive | inactive | inactive | inactive
N[C@@H](Cc1c[nH]c2ccc(O)cc12)C(=O)O | inactive | inactive | inactive |  |  | inactive | inactive | inactive | inactive | 
COC1=CC(=O)C[C@@H](C)[C@]12Oc1c(Cl)c(OC)cc(OC)c1C2=O |  | 34.4 µM (active) | 24.3 µM (active) and inactive | inactive | inactive | inactive | inactive | inactive | inactive | 
O=C1OC(c2ccc(O)cc2)(c2ccc(O)cc2)c2ccccc21 | inactive | inactive | inactive |  | inactive | inactive | inactive | inactive | inactive | inactive
CC1=C(/C=C/C(C)=C/C=C/C(C)=C/C(=O)O)C(C)(C)CCC1 |  | inactive | inactive | inactive | inactive | inactive | inactive | inactive | inactive | inactive
O=c1c(-c2ccc(O)cc2)coc2cc(O)cc(O)c12 | inactive | inactive | inactive |  | 24.5 µM (active) | inactive | inactive | inactive | inactive | 
CCOCCO | inactive | inactive | inactive |  |  | inactive | inactive | inactive | inactive | inactive
CC(C)(C)CC(C)(C)c1ccc(O)c(-n2nc3ccccc3n2)c1 |  | inactive | inactive | inactive | 49.7 µM (active) and inactive | inactive | inactive | inactive | inactive | inactive
CC(C)Cc1ccc(C(C)C(=O)O)cc1 (configuration not stated) | inactive | inactive | inactive |  | inactive | inactive | inactive | inactive | inactive | 
C[C@]12CC[C@@H]3c4ccc(O)cc4CC[C@H]3[C@@H]1CCC2=O | inactive | inactive | inactive |  |  | inactive | inactive | inactive | inactive | inactive
NC(=O)N/N=C/c1ccc([N+](=O)[O-])o1 | inactive | inactive | inactive |  |  | inactive | inactive | inactive |  | inactive
COCCOCCOC |  | inactive | inactive | inactive | inactive | inactive | inactive | inactive | inactive | inactive
Nc1cccc(N)c1 | inactive | inactive | inactive |  |  | inactive | inactive | inactive | inactive | 
